Compounds with a hit are over-represented: about 3.3% of the library has one in this group of screens.
TLR4 MyD88 comp – TLR4-MyD88 interaction inhibition in cells | inhibition, % at 8.4 µM | AID 861 | O00206+Q99836 | 200,000 tested, 0.18% active | HeLa CL3-4 TLR4/MyD88 BLA complementation, FRET ratio; in the data active means inhibition above about 25%
PRMT1 inh – blocks human protein arginine methyltransferase 1 | Q99873 | recombinant PRMT1, activity-based probe fluorescence polarization | inhibition, % at 2.79 µM | 370,000 tested, 1.3% active | AID 652257;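 active means inhibition above about 21% made by adding two undisclosed values, limit read from the data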
rCAG RNA binder – molecules binding r(CAG) RNA repeats; inhibition, % at 3 µM; 370,000 tested, 1.3% active; r(CAG) RNA repeat, TO-PRO-1 dye displacement fluorescence;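 active means inhibition above the plate cutoff, the mean of all test compounds on that plate plus 3 SD, cut at about 35% in these data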;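 further: higher means more dye released from RNA so lower well fluorescence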
ABHD5-PLIN5 inh – blocks binding of human ABHD5 to perilipin-5; inhibition, % at 4 µM; AID 602281; 360,000 tested, 0.78% active; Split G. princeps luciferase complementation, luminescence, 4 h; Q00G26+Q8WTS1;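 active means inhibition above the mean inhibition across every tested compound plus 3 SD, cut at about 22% in these data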
NOD2-RIPK2 inh – inhibitors of human NOD2-RIPK2 interaction | CHO BLA complementation NOD2-RIPK2, CCF4 ratio | AID 624267 | 360,000 tested, 0.38% active | inhibition, % at 4.98 µM | O43353; in the data active means inhibition above about 21%
TLR9-MyD88 block – TLR9-MyD88 interaction inhibition; Q9NR96+Q99836; CHO BLA complementation TLR9-MyD88, CCF4 FRET ratio; inhibition, % at 4.98 µM; 340,000 tested, 0.21% active; AID 504734;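 active means inhibition above the mean over all tested compounds plus 3 SD, cut at about 21% in these data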
Target sequence (Q99836 whole entry, looked up): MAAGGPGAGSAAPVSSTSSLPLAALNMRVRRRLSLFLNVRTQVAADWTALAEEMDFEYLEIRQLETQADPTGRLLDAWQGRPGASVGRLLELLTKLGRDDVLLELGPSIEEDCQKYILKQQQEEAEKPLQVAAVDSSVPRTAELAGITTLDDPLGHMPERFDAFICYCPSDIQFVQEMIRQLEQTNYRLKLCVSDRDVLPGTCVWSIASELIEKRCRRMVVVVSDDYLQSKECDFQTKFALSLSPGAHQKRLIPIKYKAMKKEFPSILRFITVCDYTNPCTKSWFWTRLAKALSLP
Target sequence (Q9NR96 whole entry, looked up): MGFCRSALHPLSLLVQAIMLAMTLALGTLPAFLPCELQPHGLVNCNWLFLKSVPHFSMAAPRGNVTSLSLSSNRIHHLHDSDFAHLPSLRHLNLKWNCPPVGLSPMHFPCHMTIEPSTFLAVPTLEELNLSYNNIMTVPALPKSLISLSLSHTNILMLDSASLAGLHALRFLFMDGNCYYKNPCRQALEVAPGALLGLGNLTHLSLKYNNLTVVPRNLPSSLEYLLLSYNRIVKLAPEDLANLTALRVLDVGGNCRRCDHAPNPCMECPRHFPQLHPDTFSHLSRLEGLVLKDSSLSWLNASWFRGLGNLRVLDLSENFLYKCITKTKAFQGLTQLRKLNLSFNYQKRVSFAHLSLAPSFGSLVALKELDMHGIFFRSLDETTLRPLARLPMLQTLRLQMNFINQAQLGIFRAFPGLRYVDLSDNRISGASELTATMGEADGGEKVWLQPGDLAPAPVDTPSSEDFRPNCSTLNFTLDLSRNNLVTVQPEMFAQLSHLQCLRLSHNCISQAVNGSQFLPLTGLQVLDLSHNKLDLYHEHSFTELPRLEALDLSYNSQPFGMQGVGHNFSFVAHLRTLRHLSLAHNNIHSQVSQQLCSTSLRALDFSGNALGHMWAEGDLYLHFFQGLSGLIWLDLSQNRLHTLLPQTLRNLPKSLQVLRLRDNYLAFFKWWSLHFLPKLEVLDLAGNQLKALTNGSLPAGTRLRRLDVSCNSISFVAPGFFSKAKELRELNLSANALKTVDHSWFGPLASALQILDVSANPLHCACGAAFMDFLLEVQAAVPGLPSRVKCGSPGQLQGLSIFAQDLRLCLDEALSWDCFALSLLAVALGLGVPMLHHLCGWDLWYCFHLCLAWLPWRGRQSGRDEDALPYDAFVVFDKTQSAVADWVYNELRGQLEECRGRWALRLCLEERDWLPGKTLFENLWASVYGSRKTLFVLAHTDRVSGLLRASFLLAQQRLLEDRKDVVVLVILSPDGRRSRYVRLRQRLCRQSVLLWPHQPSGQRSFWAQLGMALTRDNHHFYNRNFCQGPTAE
A number is an active result; n = inactive; x = no result given.

SMILES	TLR4 MyD88 comp	PRMT1 inh	rCAG RNA binder	ABHD5-PLIN5 inh	NOD2-RIPK2 inh	TLR9-MyD88 block
C#CCOCCOCCOCCNc1nc(N2CCN(C(=O)CCCCCCCCCCNC(=O)Cn3cc(CCCCCN)nn3)CC2)nc(N2CCN(C(=O)CCCCCCCCCCNC(=O)[C@H]([C@@H](C)CC)n3cc(CCCCCN)nn3)CC2)n1	x	x	x	34	n	n
O=C(NCc1ccccc1)C(c1cc2ccccc2o1)n1c(=O)c(-c2ccccc2)nc2ccccc21 (configuration not stated)	x	n	n	n	n	x
COc1ccc(C(NC(=O)C2CCN(CCOc3ccccc3)CC2)c2ccccn2)cc1 (configuration not stated)	x	n	n	n	n	x
CCOC(=O)Cc1csc(NC(=O)c2c(O)c3c(n(CC(C)C)c2=O)CCCC3)n1	x	n	n	n	n	n
COc1ccc(NC(=O)C2CCCCN2S(=O)(=O)c2ccccc2)cc1S(=O)(=O)N1CCOCC1 (configuration not stated)	x	n	n	n	n	n
COc1ccc(-c2nc3ccc(Cl)cn3c2Cc2ccccc2C(F)(F)F)cc1OC	x	n	42	n	n	x
CC(=O)Nc1ccccc1C(=O)N1CCN(Cc2ccc3c(c2)OCO3)CC1	x	n	n	n	n	n
CC(=O)c1cc(O)c2ccccc2c1O	x	45	n	n	n	n
CCCCN(C(=O)c1cc(Cl)nc2ccccc12)c1c(N)n(CCCC)c(=O)[nH]c1=O	x	n	n	n	n	n
Cc1ccc(Nc2ccc(C(=O)O)cc2N)cc1	n	24	n	x	x	x
CCCCNC(=O)C[C@H]1C[C@@]2(C(=O)OC)C(=C[C@H](C(C)(C)C)O[C@@H]2C)N(Cc2ccc3c(c2)OCO3)C1=O	x	n	n	x	x	x
c1ccc(C[n+]2csc3ccccc32)cc1	n	84	n	n	n	n
CCOC(=O)C1Nc2ccccc2C2C(O)C(O)CC12 (configuration not stated)	x	27	43	n	n	n
CC(C)(C)c1cc[n+](-c2[nH]c(=O)sc2/C=N/NC([S-])=Nc2ccccc2)cc1	x	116	n	n	n	n
C[C@H](NC(=O)c1[nH]cnc1C(=O)Nc1ccc(CNC(=O)OC(C)(C)C)cc1)C(=O)OC(C)(C)C	x	n	n	n	n	n
CCC(C(=O)Nc1ccccc1C(=O)N1CCCC1)N1C(=O)c2ccccc2C1=O (configuration not stated)	n	n	n	n	n	n
C/C(=C/c1oc2ccc(O)cc2c1[N+](=O)[O-])N(C)C	n	24	n	n	n	n
CCc1ccc(NC(=O)CSc2nccn(-c3ccc4c(c3)OCCO4)c2=O)cc1	x	22	n	n	n	n
O=C(CSc1ccccn1)N1CCN(c2ccccc2)CC1	n	x	x	n	n	n
O=C(Nc1ccc(Cl)cc1)C1CCCN1S(=O)(=O)c1cccc2cccnc12 (configuration not stated)	x	n	n	x	x	x
Fc1cccc(C[n+]2csc3ccccc32)c1	n	75	n	36	n	n
C[C@]12CC[C@@H]3c4cc(O)c(O)cc4CC[C@H]3[C@@H]1CC[C@@H]2O	x	33	n	n	n	n
O=Cc1ccc(-c2cccs2)s1	x	n	n	n	n	n
C/C(=N/NC(=O)c1sc(NS(=O)(=O)c2ccc(C)cc2)nc1C)c1sc(N)nc1C	n	n	48	n	n	n
CCCCS(=O)c1c(O)c2ccccc2[nH]c1=O (configuration not stated)	n	22	n	n	n	n
SMILES	TLR4 MyD88 comp	PRMT1 inh	rCAG RNA binder	ABHD5-PLIN5 inh	NOD2-RIPK2 inh	TLR9-MyD88 block
CSCc1cc(C(=O)NC2CC2)c(N)s1	x	23	n	n	n	x
Cc1cc(O)ccc1N/C=C1\CCCC1=O	n	30	n	n	n	n
Cc1cc(C(=O)NCc2cccs2)c(C)o1	n	21	n	n	n	n
O=C(NCCc1c[nH]c2ccccc12)C1CCC(=O)N(CCc2cccc(F)c2)C1 (configuration not stated)	x	n	n	n	n	n
CC1(C)CC(=O)C2=C(C1)OC1=C(C(=O)CC(C)(C)C1)C2c1ccc(O)c([N+](=O)[O-])c1	n	n	n	n	n	n
CC(=O)N(C)c1ccc(N=C2C(=O)Nc3ccccc32)cc1	x	x	x	n	n	n
CCC(=O)N(CC)C1=C(O)c2ccccc2C(=O)C1=O	n	53	n	n	n	n

High-throughput results (PubChem)
